# HDAC3 inh: HDAC3 deacetylase inhibitors, primary screen, biochemical, fluorescence, cell-free homogeneous. inhibition, % at 8.3 µM. 0.15% of 320,000 active. recombinant HDAC3, fluorogenic peptide/trypsin coupled. AID 2718, 2010; in the data active means inhibition above about 26%, passing the limit was not always enough; inconclusive means no clear call, values can overlap the other calls
# ALR H2O2 inh: inhibitors of human ALR sulfhydryl oxidase, primary screen, biochemical, H2O2 detection, HRP-luminol luminescence, single point. 3.8% of 290,000 active. FAD-linked sulfhydryl oxidase ALR (Homo sapiens), P55789. purified ALR, DTT oxidation. inhibition, % (no concentration beside the values);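 active means mean replicate inhibition above about 79%, with every replicate also reaching it, limit read from the data; inconclusive means only one of the two criteria met; inactive means mean below limit and not every replicate reaching it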
# Target sequence (P55789 whole entry, looked up): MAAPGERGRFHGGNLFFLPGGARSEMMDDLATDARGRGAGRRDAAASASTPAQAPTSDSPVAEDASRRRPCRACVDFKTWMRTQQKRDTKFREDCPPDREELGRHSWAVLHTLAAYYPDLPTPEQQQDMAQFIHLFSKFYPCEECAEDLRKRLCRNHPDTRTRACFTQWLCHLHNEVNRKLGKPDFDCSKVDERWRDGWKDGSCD
# GRK2 aptamer HTS: compounds blocking aptamer binding on GRK2 – biochemical, human GRK2, bead flow cytometry, HTS, primary screen | 0.59% of 330,000 active | Beta-adrenergic receptor kinase 1 (Homo sapiens), P25098 | inhibition of aptamer binding, % at 10 µM | FAM-aptamer displacement from GRK2;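 active means inhibition of aptamer binding above 40%, roughly 3 SD of noise, on plates passing a quality check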;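 further: median bead fluorescence of bound FAM aptamer so fluorescent compounds give negative values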
# Rce1 inhib: yeast Rce1p protease inhibitors, primary screen, biochemical, fluorescence, cell-free homogeneous; AID 2563, 2010; calls only; yeast membranes, quenched prenylated peptide cleavage fluorescence; 0.27% of 290,000 active; CAAX prenyl protease 2 (Saccharomyces cerevisiae (strain ATCC 204508 / S288c)), Q03530;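 active means fall in fluorescence gain of 50% or more versus controls, with final raw signal at or below 3038400; inconclusive means same 50% fall but final raw signal above 3038400; inactive means fall in fluorescence gain under 50%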;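 further: plate controls were neutral control wells for no effect and wells lacking membranes for full effect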
# Rtt109 Vps75: inhibitors of C. albicans Rtt109/Vps75 HAT, primary screen, biochemical, ThioGlo CoA-SH fluorescence, plate reader. purified Rtt109/Vps75, 4 h. inhibition, % at 34.9 µM. 0.16% of 330,000 active;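 active means inhibition of at least 50% in every replicate; inconclusive means best replicate reaches 50% inhibition but some replicates fall short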
# Target sequence (Q5AAJ8 whole entry, looked up): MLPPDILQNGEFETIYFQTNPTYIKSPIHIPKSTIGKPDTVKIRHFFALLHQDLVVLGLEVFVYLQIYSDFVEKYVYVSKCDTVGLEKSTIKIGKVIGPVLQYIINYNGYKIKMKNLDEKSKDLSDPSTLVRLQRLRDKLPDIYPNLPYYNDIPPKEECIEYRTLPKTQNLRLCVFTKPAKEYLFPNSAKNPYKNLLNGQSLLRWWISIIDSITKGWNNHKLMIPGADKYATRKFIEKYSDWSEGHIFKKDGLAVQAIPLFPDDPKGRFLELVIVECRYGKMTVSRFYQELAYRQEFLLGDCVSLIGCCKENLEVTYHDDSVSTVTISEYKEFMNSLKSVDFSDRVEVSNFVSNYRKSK
# Efflux pump inh: inhibitors of Candida efflux pumps in yeast, primary screen, S. cerevisiae, Nile Red, multiplex | 0.44% of 330,000 active | AID 485275, 2010 | S. cerevisiae Candida pump triplex | inhibition, % at 10 µM;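 active means plate passing quality check with inhibition over a set limit, or well fluorescence over plate mean plus 4 SD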;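 further: Nile Red retained in pooled yeast measured as flow cytometry median fluorescence; 0% = buffer negative control and 100% = Enniatin B positive control; higher means more Nile Red kept so more efflux inhibition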
# The depositor's hits bear a star; i = inactive; ? = inconclusive; nt = no result given; + = active, no number. Rows were chosen to be rich in hits. Some 4.5% of all compounds tested hit in one or more screens of this group.
SMILES,HDAC3 inh,ALR H2O2 inh,GRK2 aptamer HTS,Rce1 inhib,Rtt109 Vps75,Efflux pump inh
CCCCn1cc(S(=O)(=O)c2ccccc2)c(=O)c2cc(C)ccc21,0,-13,0,i,0,0
CCOC(OCC)c1cn(Cc2ccc3c(c2)C(=O)c2ccccc2C3=O)nn1,-5,2,0,i,nt,0
CN(CC(=O)Nc1ccccc1N1CCOCC1)S(=O)(=O)c1ccc(F)cc1,1,-14,7,i,-7,0
CCCC(=O)OCCNc1cc(Sc2nccn2C)c2nonc2c1[N+](=O)[O-],8,97*,0,i,5,0
CC(C)C[C@H](NC(=O)C1CCN(S(=O)(=O)c2ccccc2)CC1)C(=O)NCc1ccccn1,-1,0,6,i,2,0
CCCN(CCC)CCNC(=O)C1CCN(Cc2nc(-c3ccc(Cl)cc3)oc2C)CC1,1,-6,96*,i,3,0
C=CCn1c(SCC(=O)Nc2ccccc2C)nc(O)cc1=O,0,92*,0,i,-3,0
CC(=O)N(C)c1ccc(NC(=O)/C=C/c2ccccc2Cl)cc1,1,-2,1,+,-3,0
Cc1[nH]nc(N=Cc2c(O)n(C)c(=O)n(C)c2=O)c1-c1ccccc1,-12,-1,0,i,nt,0
Cc1[nH]c(=S)sc1Cc1ccc(Cl)c(Cl)c1,?,96*,0,i,nt,0
C/C(=N\Nc1ccc(Cl)c(C(=O)O)c1)c1cccc([N+](=O)[O-])c1,1,98*,3,i,3,0
CCOC(=O)c1ccc2c(c1)NCc1cccc(OC)c1O2,1,1,1,i,0,0
c1ccc(NNC2=NCCS2)cc1,0,91*,0,i,-3,0
COC(=O)/C=C/S(=O)(=O)c1ccc(NC(C)=O)cc1,10,98*,2,i,-1,0
O=C(Nc1nc(-c2ccccc2)ns1)c1cccs1,-3,88*,0,i,15,0
O=C(CSC1=NC(=O)C(c2ccccc2)C(=O)N1)Nc1ccccc1[N+](=O)[O-] (stereo not drawn),-6,95*,1,i,-2,0
CS(=O)(=O)N1CCN(c2ccc(NC(=O)C(c3ccccc3)c3ccccc3)cc2)CC1,2,-5,0,i,3,0
COc1ccc(C2=CSC3=NCCN23)cc1,-3,53,1,i,nt,0
COc1ccc(-c2cn(CCO)c(-c3ccc(Cl)nc3)n2)cc1,1,51,0,nt,3,0
Cc1c(Cl)cccc1NC(=O)CCN1C(=O)C2CC=CCC2C1=O (stereo not drawn),1,-4,3,i,-2,0
O=C(O)C1CCN(C(=O)c2ccccc2N2C(=O)[C@@H]3Cc4c([nH]c5ccccc45)C(c4cccc(Cl)c4)N3C2=O)CC1 (stereo partly drawn),7,99*,4,i,1,0
COCc1cc(C)nc(OCC(=O)N/N=C/c2ccc(-c3cc([N+](=O)[O-])ccc3Cl)o2)c1C#N,2,4,0,i,1,0
O=C(COc1ccccc1)N1CCN=C1SCc1ccc(F)cc1,7,98*,0,i,-4,0
CC(=O)Nc1ccc(-c2csc(Nc3ncccn3)n2)cc1,-7,-6,0,nt,-16,0
CN(C)S(=O)(=O)c1cc(NC(=O)C2=COCCO2)ccc1Cl,0,-10,0,nt,-2,0
SMILES,HDAC3 inh,ALR H2O2 inh,GRK2 aptamer HTS,Rce1 inhib,Rtt109 Vps75,Efflux pump inh
CCc1ccc(NC(=O)COC(=O)CCc2nc3cc(S(=O)(=O)N(CC)CC)ccc3n2C)cc1,-8,99*,0,i,4,0
COc1ccc(N2CCN(C(=O)c3cc(-c4cccs4)nc4ccccc34)CC2)cc1,1,-36,3,+,2,0
Cc1nn(-c2ccccc2)c(C)c1-c1nnc(-c2c(C)nn(-c3ccccc3)c2C)o1,-4,-12,3,i,-6,0
Cc1ccc(NC(=O)NNS(=O)(=O)c2ccc(Br)cc2)cc1,-3,-7,0,i,3,0
O=S(=O)(c1ccccc1)N1CCN=C1SCc1cccnc1,-3,100*,4,i,2,0
CCOc1ccc(S(=O)(=O)Nc2cccc(C(=O)N(C)Cc3cccc(OC)c3OC)c2)cc1,4,-3,0,i,-5,0
CN(Cc1ccco1)S(=O)(=O)c1nnc(NC(=O)c2cccc(Cl)c2)s1,0,96*,3,i,2,0
CCC(Cc1ccccc1)NS(=O)(=O)c1c(C)nc2sccn2c1=O (stereo not drawn),-4,-3,1,i,-1,0
COc1ccc(C(=O)Oc2ccc(/C=N/O)cc2)cc1,-3,91*,0,i,8,0
COc1cc(/C=N/NC(=O)CCOc2ccccc2C)cc(Br)c1O,-11,97*,0,?,10,1
NS(=O)(=O)c1ccc(S(=O)(=O)NCCc2ccccc2)cc1,1,-11,0,i,-18,0
CCOC(=O)Cc1cc(-c2ccc(O)cc2)nc2ccc3ccccc3c12,-1,14,1,i,-5,0
CN(C)c1cccc(/C=C(\C#N)c2ccccc2)c1,7,99*,0,i,-2,0
COc1ccc(S(=O)(=O)N2CCCCC2)cc1NC(=O)c1cncc(Br)c1,-3,3,3,nt,-10,0
O=C(CSCC(=O)Nc1nccs1)Nc1ccccc1,-2,99*,1,i,-8,0
COc1ccc(NC(=O)CSc2nc3c(cc2C#N)CN(C)CC3)cc1,8,97*,0,i,7,0
O=C1CCc2cc(S(=O)(=O)N3CCCCC3)cc3c2N1CC3,-1,0,1,i,-2,0
NS(=O)(=O)c1ccc(NC(=S)NCC2CCCO2)cc1 (stereo not drawn),0,1,0,i,2,0
CC(NS(C)(=O)=O)C(c1cccs1)N1CCN(c2ccccc2)CC1 (stereo not drawn),1,99*,0,i,-20,0
Cc1nc(SCC(=O)Nc2ccccc2Cl)oc1C,4,99*,0,i,-5,0
O=C(CSc1nc2nccnc2c(=O)n1Cc1cccs1)Nc1ccccc1,4,98*,0,i,3,0
COC(=O)c1cc(NC(=O)CSc2nc(C)cc(=O)[nH]2)cc(C(=O)OC)c1,-8,60,0,i,12,0

# Screening results: PubChem, several laboratories
